Source: PubChem (National Center for Advancing Translational Sciences (NCATS))
Only some compounds are listed: those with a hit (about 3% of all), similar ones and a draw of the others.
Nrf2 activator = Nrf2 pathway activation; AREc32 ARE-luciferase reporter (MCF7-derived line), luminescence, 24 h; hit rate 0.31% among 410,000; AID 624171; Potency, µM (highest dose often 46.1 µM), inactives show at the highest dose activation, hits mostly activators; also: potency is read from the fitted curve at half-maximal effect; % of control where 0% means no effect; nearly all actives have a fitted effect of over 65% in size
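AREc32 cells carrying an ARE-driven firefly luciferase reporter were seeded at 1000 cells/well in OPTI-MEM with 5% FBS, then exposed to compound for 24 hr at 37 deg C. Luminescence was read with Steady-Glo after 30 min at RT.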
Glioma ERSR ind = ER stress response induction in glioma; U87-MG GRP78 promoter luciferase reporter, 16 h; Potency, µM, for inactives: top-dose activation, usual class: activators; hit rate 0.02% among 420,000; AID 602332; also: potency is read from the fitted curve at half-maximal effect; series mostly up to about 76 µM; % of control where 0% means no effect; nearly all actives have a fitted effect of over 35% in size
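Stably transfected U87-MG glioma cells carrying a GRP78-based luciferase sensor; 16 h compound incubation. Luminescence end-point read 10 min after Bright-Glo addition at room temperature.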
D3 antag = blocks the human D3 dopamine receptor | max response, negative = inhibition, % | AID 652054 | hit rate 2.5% among 360,000 | D3R cells, DiscoveRx beta-arrestin luminescence, antagonist mode; hits give low values; in the data active = max response below about -50%; also: % is scaled to controls: 0 for no effect and ±100 for the full control effect
Target sequence (P35462 whole entry, looked up): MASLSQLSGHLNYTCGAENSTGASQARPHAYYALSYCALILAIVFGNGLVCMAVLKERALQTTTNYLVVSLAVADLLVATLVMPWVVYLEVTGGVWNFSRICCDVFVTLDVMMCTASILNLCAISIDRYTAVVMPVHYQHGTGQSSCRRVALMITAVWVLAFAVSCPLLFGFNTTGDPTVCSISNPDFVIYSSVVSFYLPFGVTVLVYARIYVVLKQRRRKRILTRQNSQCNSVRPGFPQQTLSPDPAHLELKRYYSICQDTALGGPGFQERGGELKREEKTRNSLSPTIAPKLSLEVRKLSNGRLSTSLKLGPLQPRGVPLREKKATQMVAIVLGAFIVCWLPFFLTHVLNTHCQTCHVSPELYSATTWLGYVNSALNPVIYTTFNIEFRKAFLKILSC
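Cells expressing the human receptor were seeded at 1500 cells/well, incubated overnight at 37 degrees C in 5% CO2, then exposed to library compounds with dopamine controls for 90 minutes at 37 degrees C before luminescent detection.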
DRD3 agonist = agonists of human D3 dopamine receptor | hit rate 0.58% among 410,000 | P35462 | AID 652048 | max activation, % | D3R DiscoveRx beta-arrestin cells, luminescence, 90 min; in the data active = max activation above about 30%; also: 0% is about no effect
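Agonist mode: compounds and dopamine controls were applied to plated cells for 90 min at 37 degrees C after an overnight attachment at 1500 cells/well. Luminescent read-out followed 30 - 60 minutes at room temperature with DiscoveRx detection reagent.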
Numbers without * were called inactive; ! = a repeat was not active; [ ] = another dose, or the depositor's remark. Unless noted, calls follow the shape of the dose curve; as a rule, active = well fitted curve in the direction sought with a large enough effect; inconclusive = small, poorly fitted or top-dose-only effect, or another doubt; inactive = no such curve, though single readings can be large; an effect the other way counts as inactive or inconclusive.

For O=C(Cc1ccc(-c2ccccc2)cc1)NCCS(=O)(=O)N1CCN(c2ccccc2)CC1 the results were Nrf2 activator -1%, Glioma ERSR ind -2% and DRD3 agonist -8.
Screening Cc1cccc(C)c1NS(=O)(=O)c1ccc(NC(=O)c2ccc(Cl)c([N+](=O)[O-])c2)cc1 returned Nrf2 activator -5%, Glioma ERSR ind -13%, D3 antag -78* and DRD3 agonist 6.
`Oc1ccc(NCc2ccc(OCc3ccccc3Cl)cc2)cc1` gave Nrf2 activator 7.9µM*, Glioma ERSR ind inconclusive and DRD3 agonist -21.
Screening O=C1[C@@H]2Cc3ccccc3CN2C(=O)N1c1cccc(F)c1 returned Nrf2 activator 0%, Glioma ERSR ind -2%, D3 antag -11 and DRD3 agonist 37*.
`Cc1nc2ccc(NC(=O)c3ccccc3)cc2s1` gave Nrf2 activator 0%, Glioma ERSR ind 11%, D3 antag -14 and DRD3 agonist -2.
For CCOC(=O)N1CCN(C(=O)c2cc3c(-c4cccc(OC)c4)nn(C)c3s2)CC1 the results were Nrf2 activator 3%, Glioma ERSR ind -3%, D3 antag 52 and DRD3 agonist 7.
Screening CC(=O)C1=C(C)OC(N)=C(C#N)C1c1cc([N+](=O)[O-])ccc1Cl (configuration not stated) returned Nrf2 activator 13µM*, Glioma ERSR ind -4%, D3 antag -22 and DRD3 agonist -6.
For CC(=O)c1cccc(-c2ccc3c(=O)[nH]c(Nc4ccccc4)cc3c2)c1 the results were Nrf2 activator 3%, Glioma ERSR ind 1%, D3 antag 0 and DRD3 agonist 31*.
Screening CCOC(=O)C(=Cc1ccc(Br)cc1)C(=O)OCC returned Nrf2 activator inconclusive, Glioma ERSR ind -15%, D3 antag -108* and DRD3 agonist -17.
Screening Cn1c(CCNC(=O)c2ccc(Cl)c(Cl)c2)nnc1SCc1ccc(Cl)c(Cl)c1 returned Nrf2 activator 0%, Glioma ERSR ind -4%, D3 antag -53* and DRD3 agonist 0.
Cc1ccc(NC(=O)Cn2nnc(C(=O)NCc3ccc4c(c3)OCO4)c2N)cc1Cl was read as Nrf2 activator 1%, Glioma ERSR ind 0% and DRD3 agonist -3.
Screening Cc1ccc2c(c1)N(C(=O)N1CCC(C(=O)NCc3ccco3)CC1)CC(C)O2 (configuration not stated) returned Nrf2 activator 3%, Glioma ERSR ind -1% and DRD3 agonist -13.
`O=C(CSCC(=O)N1CCCCC1)Nc1nc(-c2ccccc2)c(-c2ccccc2)s1` gave Nrf2 activator 13%, Glioma ERSR ind 2%, D3 antag -51* and DRD3 agonist -12.
CC(=O)c1cccc(-c2ccnc3c2CC(C(=O)NCc2ccco2)O3)c1 (configuration not stated) was read as Nrf2 activator 0%[9.22 µM], Glioma ERSR ind -3%, D3 antag -70* and DRD3 agonist -21.
For Fc1ccc(OCCOCCN2CCCC2)cc1 the results were Nrf2 activator 0%, Glioma ERSR ind -7%, D3 antag -3 and DRD3 agonist -12.
For Cc1ccc(C(NC(=O)C2CCN(CCOc3ccccc3)CC2)c2ccccn2)cc1 (configuration not stated) the results were Nrf2 activator -1%, Glioma ERSR ind -1%, D3 antag -70* and DRD3 agonist 7.
S=C(S)OC1CC2CC1C1CCCC21 (configuration not stated) was read as Nrf2 activator -1%, Glioma ERSR ind 1%, D3 antag -80* and DRD3 agonist 11.
CCCN1CCC(=O)N(C(CSc2ccc(Br)cc2)CC(C)C)CC1 (configuration not stated) was read as Glioma ERSR ind -4%.
For O=c1c2cc([N+](=O)[O-])ccc2sn1-c1ccccc1 the results were Nrf2 activator 8%, Glioma ERSR ind -4%, D3 antag -94* and DRD3 agonist -19.
Screening CCCCC(F)(F)[C@@]1(O)CC[C@H]2[C@@H](CC(=O)[C@@H]2CCCCCCC(=O)O)O1 returned DRD3 agonist 2.
Screening CC(C)NC(=O)c1cn([C@H]2CC[C@@H](NC(=O)/C=C/c3cccs3)CC2)nn1 returned Glioma ERSR ind -2%.
`Cn1cc([N+](=O)[O-])c(C(=O)Nc2ccc(-c3nc4ccccc4o3)cc2)n1` gave Nrf2 activator 5µM*, Glioma ERSR ind -2%, D3 antag -26 and DRD3 agonist 1.
`Cc1cc(O)c2c(O)c3c(O)cccc3cc2c1` gave Glioma ERSR ind -2% and DRD3 agonist 10.
O=S1(=O)CC(N2CC=CC2)CN1Cc1cn(Cc2ccc(F)cc2)nn1 (configuration not stated) was read as Nrf2 activator 0%, D3 antag -52* and DRD3 agonist -3.
For SCc1nc2ccccc2[nH]1 the results were Glioma ERSR ind 0%.
COc1ccc(OC(C)C(=O)N(C)Cc2nc(-c3ccc(OC)cc3)no2)cc1 (configuration not stated) was read as Nrf2 activator -1%, Glioma ERSR ind -6%, D3 antag 2 and DRD3 agonist 40*.
For O=[N+]([O-])c1ccc(-c2nc(=S)c3c(o2)CCCC3)cc1 the results were Nrf2 activator 1%, Glioma ERSR ind -4%, D3 antag 1 and DRD3 agonist -1.
Screening CCOc1cc(CC(=O)N[C@@H](CC(C)C)c2ccccc2N2CCCCC2)ccc1C(=O)O returned Nrf2 activator 1%, Glioma ERSR ind -1%, D3 antag 37 and DRD3 agonist 96*!.
`CC/C=C(\C(=O)N[C@H]1C(=O)N2C(C(=O)OCOC(=O)C(C)(C)C)=C(COC(N)=O)CS[C@H]12)c1csc(N)n1` gave Glioma ERSR ind -1%.
`COc1ccc(N2CCN(CC(O)COc3ccc4c(c3)CCC4)CC2)cc1` (configuration not stated) gave Nrf2 activator 0%, Glioma ERSR ind 0%, D3 antag -79* and DRD3 agonist 0.
For Cc1ccccc1C(OCCN(C(C)C)C(C)C)c1ccccc1 (configuration not stated) the results were Nrf2 activator 1%, Glioma ERSR ind -2%, D3 antag -5 and DRD3 agonist -10.
For c1cnc2cc3c(cc2n1)[C@@H]1CNC[C@@H]3C1 the results were Glioma ERSR ind -1%.
`C/C(=N\NC(=O)C(C)Oc1ccc([N+](=O)[O-])cc1)c1ccccn1` (configuration not stated) gave Nrf2 activator 23%, Glioma ERSR ind -7%, D3 antag -106* and DRD3 agonist -90.
Screening OC(c1ccc(Cl)cc1Cl)C(Cc1cccnc1)n1cncn1 (configuration not stated) returned Nrf2 activator 0%, Glioma ERSR ind -3%, D3 antag -75* and DRD3 agonist 1.
Screening CN(CC1COCCO1)C(=O)c1cnn(-c2nccc(-c3ccccc3C(F)(F)F)n2)c1C1CC1 (configuration not stated) returned Glioma ERSR ind -3%.
`Cc1c(N=Cc2ccncc2)c(=O)n(-c2ccccc2)n1C` gave Nrf2 activator 1%, Glioma ERSR ind -5%, D3 antag 2 and DRD3 agonist 1.
Cc1cc(I)ccc1Nc1nc(NCCN2CCOCC2)nc(N2CCOCC2)n1 was read as Glioma ERSR ind -2%.
For COC(=O)c1c(SC)nc2ccccc2c1OCc1ccccc1C the results were Nrf2 activator 5%, Glioma ERSR ind -2% and DRD3 agonist 32*.
`C(/C=C/c1ccccn1)=C\c1ccccc1` gave Nrf2 activator 13µM*, Glioma ERSR ind -5%, D3 antag -12 and DRD3 agonist 2.
